The record followed here is PubChem BioAssay AID720517 (National Center for Advancing Translational Sciences (NCATS), 2013).

This test can be described thus: qHTS for Inhibitors of Cell Surface uPA Generation: FP59 Counterscreen for Cherry-picked Compounds. For orientation: Quantitative high-throughput screening tests each substance at several concentrations.

Records with an inconclusive call do not appear. The source made the active and inactive calls. The call rests on the fitted dose curve; in most records, active means well fitted activation curve with a large enough effect; inconclusive means small, poorly fitted or top-dose-only effect; inactive means flat fitted curve, though single readings scatter.

Regarding `O=P1(NCCCl)OCCCN1CCCl` (stereo not given), the outcome was inactive.

Regarding `Cc1ccc(-n2c(O)c(C=NCCN3CCNCC3)c(=O)[nH]c2=S)cc1`, the outcome was inactive.

Take `COc1ccc(-c2nn(CCC#N)cc2C(=O)Nc2ccccc2)cc1OC`: the call was inactive.

As for `Cc1ncc(CN2CCCC(C(=O)c3cccc(OC(C)C)c3)C2)s1` (stereo not given), the molecule was called inactive.

Take `C[N+](C)(C)CCOC(=O)CBr`: the result was inactive.

For `COCC(=O)N1Cc2ccccc2-n2nncc2C1`, the molecule was called inactive.

Regarding `O=c1[nH]c(=O)n(CCc2ccccc2)c(O)c1C=NC1CC1`, the result was inactive.

For `CCOC(=O)c1ccc(N=Cc2c(O)n(-c3ccc(OC)cc3)c(=S)[nH]c2=O)cc1`, the molecule was called inactive.

Take `COc1ccccc1N1CCN(Cc2ccc(SC)cc2)CC1`: the call was inactive.

As to `COC(=O)C1=C(c2cccc(OC)c2OC)C[C@@H]2CC[C@H]1N2C(=O)NC1CC1`, the call was inactive.

As to `COc1ccccc1NC(=O)N1C[C@@H]2C[C@@H](C1)c1cccc(=O)n1C2`, the molecule was classed as inactive.

For the molecule `O=c1[nH]c(=O)n(-c2ccc(Cl)cc2)c(O)c1C=Nc1ccc(S(=O)(=O)Nc2nccs2)cc1`, the result was inactive.

Consider `CCOc1ccc(CN2CCN(C(=O)Cc3ccccc3)CC2)cc1`, for which the result was inactive.

For `COc1ccc(-c2nn(CCC#N)cc2C(=O)Nc2cccc([N+](=O)[O-])c2)cc1OC`, the outcome was inactive.

With `FC(F)(F)Oc1ccc(NC2=NCCCS2)cc1`, the molecule was classed as inactive.

Regarding `Cc1ccccc1O`, the result was inactive.

Consider `c1cncc(C2CCCCN2)c1` (stereo not given), for which the molecule was classed as inactive.

As to `CCCCCn1c(=O)c(C(=O)Nc2ccccn2)c(O)c2ccccc21`, the molecule was classed as inactive.

For the molecule `Cc1cc(C(=O)NP(=O)(N2CCOCC2)N2CCOCC2)c(C)n1C1CC1`, the molecule was classed as inactive.

Turning to `O=C(c1ccc(F)c([N+](=O)[O-])c1)N1CC2CC(C1)c1cccc(=O)n1C2` (stereo not given), the outcome was inactive.
